Results: the supplement of paper PMC10127200
Structures can show the parent of a compound that is named as a salt.

Experiments:
Assay in all cases: Euclidean distance of Cell Painting phenotypic profile (signed KS, 77 features) to DMSO centroid (dimensionless distance); 5 or 10 uM (library dependent); higher = stronger phenotypic change vs DMSO (phenoactivity)
Conditions in all cases: 48 h
786-O = system: 786-O
Procedure, shortened: (§1)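 Phenoactivity is computed as Euclidean distance to the median vehicle profile. The profiles, drawn from 77 Harmony features scored as signed Kolmogorov-Smirnov statistics versus same-plate vehicle wells, were corrected for plate position, correlation-weighted and replicate-averaged at the top dose. Stained cells were imaged confocally at 20X (9 fields/well) after 48 h with library compounds at 10 or 5 uM, 0.1% DMSO final, in five cancer lines and a healthy fibroblast line.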

A549 = system: A549
Procedure, shortened: as §1

DU145 = system: DU145
Procedure, shortened: as §1

FB = system: FB
Procedure, shortened: as §1

HEPG2 = system: HEPG2
Procedure, shortened: as §1

OVCAR4 = system: OVCAR4
Procedure, shortened: as §1

Row | SMILES | Euclidean distance (786-O) | Euclidean distance (A549) | Euclidean distance (DU145) | Euclidean distance (FB) | Euclidean distance (HEPG2) | Euclidean distance (OVCAR4)
1 | Cc1cc(/C=C/C#N)cc(C)c1Nc1ccnc(Nc2ccc(C#N)cc2)n1 [Rilpivirine] | 1.85 | 2.11 | 1.55 | 1.69 | 0.573 | 0.925
2 | CC(C)c1c(C(=O)Nc2ccccc2)c(-c2ccccc2)c(-c2ccc(F)cc2)n1CC[C@@H](O)C[C@@H](O)CC(=O)O [atorvastatin] | 1.57 | 1.35 | 3.44 | 3.29 | 0.836 | 1.24
3 | CCOCc1nc2c(N)nc3ccccc3c2n1CC(C)(C)O [Resiquimod] | 1.35 | 1.05 | 1.47 | 0.954 | 0.587 | 1.19
4 | Cc1[nH]c(=O)c(C#N)cc1-c1ccc2nccn2c1 [Olprinone] | 1.08 | 1.07 | 0.61 | 1.08 | 0.547 | 1.11
5 | N[C@H]1CONC1=O [L-Cycloserine] | 0.838 | 0.531 | 1.03 | 1.02 | 0.788 | 1.56
6 | Cn1cc(-c2ccc3c(c2)ncn3-c2cc(NS(=O)(=O)C3CC3)cc(-c3ccc(F)cc3F)c2)cn1 | 2.53 | 1.64 | 1.26 | 4.3 | 1.6 | 2.75
7 | CCCOc1ccc(C(=O)OCCN(CC)CC)cc1N [Proparacaine HCl] | 1.06 | 1.11 | 1.7 | 1.27 | 0.765 | 1.27
8 | C[C@H]1CO[C@@H]2Cn3cc(C(=O)NCc4ccc(F)cc4F)c(=O)c(O)c3C(=O)N12 | 1.14 | 1.26 | 0.669 | 0.944 | 0.626 | 0.809
9 | COC(=O)Nc1nc2cc([S+]([O-])c3ccccc3)ccc2[nH]1 (stereo unspecified) [Oxfendazole] | 1.09 | 0.692 | 1.08 | 0.801 | 1.42 | 1.12
10 | CN(C)C(=O)N[C@H]1CC[C@H](CCN2CCN(c3cccc(Cl)c3Cl)CC2)CC1 [Cariprazine HCl] | 1.25 | 1.41 | 1.47 | 1.58 | 1.63 | 0.982
11 | CCN(CC)C(=S)SSC(=S)N(CC)CC [Disulfiram] | 1.95 | 1.78 | 1.34 | 2.84 | 0.547 | 1.32
12 | Cc1cnc(NC(=O)Nc2cc(Br)c(C)cc2OC[C@@H]2CNCCO2)cn1 | 2.52 | 1.52 | 1.04 | 1.52 | 2.15 | 3.62
13 | CC/C=C(\C(=O)N[C@@H]1C(=O)N2C(C(=O)OCOC(=O)C(C)(C)C)=C(COC(N)=O)CS[C@H]12)c1csc(N)n1 [Cefcapene Pivoxil Hydrochloride] | 1.24 | 0.833 | 2.69 | 0.746 | 0.54 | 0.898
14 | COc1ccc(COc2ccc(Cc3cnc(N)nc3N)cc2OC)cc1 | 0.708 | 1.1 | 0.739 | 1.13 | 2.08 | 0.792
15 | C[C@]12CC[C@@H]3c4ccc(O)cc4CC[C@H]3[C@@H]1C[C@@H](O)[C@@H]2O [Estriol] | 1.2 | 0.835 | 1.5 | 0.871 | 0.511 | 1.2
16 | Cc1nc(Nc2ncc(C(=O)Nc3c(C)cccc3Cl)s2)cc(N2CCN(CCO)CC2)n1 [Dasatinib] | 3.15 | 3.53 | 4.42 | 3.41 | 2.2 | 3.92
17 | COc1ccc2c(c1)c(CC(=O)O)c(C)n2C(=O)c1ccc(Cl)cc1 [Indomethacin] | 1.44 | 0.49 | 1.66 | 0.86 | 1.8 | 1.2
18 | O=C1NC(=O)/C(=C/c2ccc(-c3ccc(F)cc3O)o2)S1 | 1.18 | 0.855 | 1.25 | 1.02 | 0.814 | 0.97
19 | N#CC1(c2ccc(NC(=O)c3cccnc3NCc3ccncc3)cc2)CCCC1 [Apatinib] | 0.955 | 1.12 | 0.92 | 2.3 | 1.34 | 0.799
20 | Cc1cc(N2CCOCC2)ccc1Nc1nc(NC2CCCCC2)c2[nH]cnc2n1 | 1.79 | 2.73 | 1.25 | 1.29 | 1.78 | 1.73
21 | C[C@@H]1C[C@H]2[C@@H]3CCC4=CC(=O)C=C[C@]4(C)[C@@]3(F)[C@@H](O)C[C@]2(C)[C@@]1(O)C(=O)CO [Dexamethasone (DHAP)] | 1.45 | 2.32 | 2.14 | 1.75 | 0.718 | 1.86
22 | C#C[C@]1(O)CC[C@H]2[C@@H]3CCC4=Cc5oncc5C[C@]4(C)[C@H]3CC[C@@]21C [Danazol] | 1.02 | 1.02 | 1.43 | 0.594 | 1.3 | 1.02
23 | COc1cc2nc(N3CCN(C(=O)c4ccco4)CC3)nc(N)c2cc1OC [Prazosin HCl] | 0.833 | 0.676 | 0.97 | 0.552 | 0.382 | 0.59
24 | COc1cc(NS(=O)(=O)c2ccc(N)cc2)nc(OC)n1 [SulfadiMethoxine sodium] | 1.05 | 0.781 | 0.776 | 1.03 | 0.428 | 0.631
25 | O=C(CCCN1CC=C(n2c(=O)[nH]c3ccccc32)CC1)c1ccc(F)cc1 [Droperidol] | 1.34 | 0.569 | 0.766 | 0.888 | 0.689 | 0.73
26 | Nc1cc(C(F)(F)F)c(-c2cc(N3CCOCC3)nc(N3CCOCC3)n2)cn1 [Buparlisib (BKM120. NVP-BKM120)] | 2.55 | 3.38 | 2.88 | 2.98 | 2.83 | 3.29
